# Reference: PubChem BioAssay (NCATS)
# Records with an inconclusive call do not appear. Where a call stands in place of a potency, no number is given. Calls of active or inactive are those of the source. The call rests on the fitted dose curve; in most records, active means well fitted curve in the direction sought with a large enough effect; inconclusive means small, poorly fitted or top-dose-only effect, or another doubt; inactive means no such curve, though single readings can be large; an effect the other way counts as inactive or inconclusive.
# What was measured:
# [1] = P-glycoprotein substrates identified in KB-8-5-11 adenocarcinoma cell line, qHTS therapeutic library screen (AID 1346987); further: nearly all actives have a fitted effect of over 65% in size; further: potency means the concentration at half of the fitted maximal effect
# Method in brief: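 Compounds are pinned in dose-response onto KB-8-5-11 cells (500 cells/well, colchicine-free medium) and left 72 h at 37 degree C. CellTiter-Glo luminescence then yields AC50 values.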
# [2] = NS1 protein of Zika virus - qHTS assay to identify small molecule inhibitors in human HEK 293 cells (AID 1347053); further: nearly all actives have a fitted effect of over 55% in size; further: potency means the concentration at half of the fitted maximal effect
# Method in brief: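 In this cell-based screen, HEK 293 cultures received compound for one hour before Zika MR766 at MOI = 0.5. NS1 was quantified 24 hours later by TR-FRET, normalized to virus-free wells and infected wells.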
# [3] = qHTS of pediatric cancer cell lines to identify multiple opportunities for drug repurposing: Primary screen for TC32 cells (AID 1347089); further: nearly all actives have a fitted effect of over 60% in size; further: potency means the concentration at half of the fitted maximal effect
# Method in brief: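 qHTS, TC32, 48 h drug treatment, CellTiter-Glo luminescence as a proxy for metabolically active cells; primary top concentration 46 µM (MIPE 11-pt, NPC 8-pt); confirmatory 11-pt.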
# [4] = qHTS of pediatric cancer cell lines to identify multiple opportunities for drug repurposing: Primary screen for SJ-GBM2 cells (AID 1347091); further: potency means the concentration at half of the fitted maximal effect
# Method in brief: (§1)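 Cell viability, CellTiter-Glo luminescence; 500-1,000 cells/well, 8- or 11-point titration, 48 h compound exposure at 37 degrees C, 5% CO2. Controls: DMSO neutral, bortezomib 2.3 µM final as positive.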
# [5] = qHTS of pediatric cancer cell lines to identify multiple opportunities for drug repurposing: Primary screen for A673 cells (AID 1347092); further: nearly all actives have a fitted effect of over 45% in size; further: potency means the concentration at half of the fitted maximal effect
# Method in brief: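 Luminescence from CellTiter-Glo, taken after 15 min at room temperature, served as the proxy for metabolically active cells following 48 h treatment. Both potency and efficacy were taken from curves fitted to the titration data.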
# [6] = qHTS of pediatric cancer cell lines to identify multiple opportunities for drug repurposing: Primary screen for SK-N-MC cells (AID 1347093); further: potency means the concentration at half of the fitted maximal effect
# Method in brief: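 Metabolically active cells were quantified by ATP-dependent luminescence (CellTiter-Glo, 15 min at room temperature) following 48 h treatment. Cells had been plated at 500-1,000 per well and settled for 5 h beforehand.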
# [7] = qHTS of pediatric cancer cell lines to identify multiple opportunities for drug repurposing: Primary screen for BT-37 cells (AID 1347094); further: potency means the concentration at half of the fitted maximal effect
# Method in brief: (§2)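 Viability was measured as metabolically active cells after 48 hours of treatment, read by CellTiter-Glo luminescence. Compounds were tested at multiple final concentrations, giving concentration-response curves.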
# [8] = qHTS of pediatric cancer cell lines to identify multiple opportunities for drug repurposing: Primary screen for NB-EBc1 cells (AID 1347095); further: potency means the concentration at half of the fitted maximal effect
# Method in brief: as §2
# [9] = qHTS of pediatric cancer cell lines to identify multiple opportunities for drug repurposing: Primary screen for U-2 OS cells (AID 1347096); further: nearly all actives have a fitted effect of over 50% in size
# Method in brief: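 Cells (500-1,000/well) rested 5 h, then received compounds for 48 h; metabolically active cells were measured by CellTiter-Glo luminescence. Final concentrations spanned up to 46 µM (MIPE, 11-point) or 0.59 nM-46 µM (NPC, 8-point) in primary screens, 11-point in follow-ups.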
# [10] = qHTS of pediatric cancer cell lines to identify multiple opportunities for drug repurposing: Primary screen for Saos-2 cells (AID 1347097); further: nearly all actives have a fitted effect of over 40% in size; further: potency means the concentration at half of the fitted maximal effect
# Method in brief: as §2
# [11] = qHTS of pediatric cancer cell lines to identify multiple opportunities for drug repurposing: Primary screen for DAOY cells (AID 1347090); further: nearly all actives have a fitted effect of over 55% in size; further: potency means the concentration at half of the fitted maximal effect
# Method in brief: as §1
Structure (SMILES),Potency [1],Potency [2],Potency [3],Potency [4],Potency [5],Potency [6],Potency [7],Potency [8],Potency [9],Potency [10],Potency [11]
OC[C@H]1O[C@@H](O[C@H]2[C@@H](O)[C@@](O)(CO)O[C@@H]2CO)[C@H](O)[C@@H](O)[C@@H]1O,inactive,inactive,inactive,inactive,inactive,inactive,inactive,inactive,inactive,inactive,–
O=C(CC12CC3CC(CC(C3)C1)C2)Nc1cccc2nc(NCCNCCO)ccc12,inactive,inactive,inactive,–,18.7 µM (active),–,inactive,–,inactive,–,9.35 µM (active)
NC(N)=Nc1nc(CSCCC(N)=NS(N)(=O)=O)cs1,inactive,inactive,inactive,inactive,11.8 µM (active),10.5 µM (active),inactive,–,inactive,inactive,–
OC[C@H]1O[C@@H](OCCc2ccc(O)cc2)[C@H](O)[C@@H](O)[C@H]1O,inactive,inactive,inactive,inactive,–,26.4 µM (active),inactive,–,inactive,–,–
COc1cc(Cl)cn2c(-c3cccc(NC4CNC4)n3)cnc12,inactive,inactive,inactive,5.26 µM (active),4.69 µM (active),2.96 µM (active),–,2.96 µM (active),–,–,–
CCCC1OC2C[C@@H]3[C@H]4CCC5=CC(=O)C=C[C@]5(C)[C@H]4C(O)C[C@]3(C)[C@]2(C(=O)CO)O1 (stereo partly specified),inactive,inactive,inactive,–,inactive,20.9 µM (active),–,–,–,–,inactive
CC1CNc2c(cccc2S(=O)(=O)N[C@@H](CCCN=C(N)N)C(=O)N2CC[C@@H](C)C[C@@H]2C(=O)O)C1 (stereo partly specified),inactive,inactive,inactive,18.7 µM (active),5.9 µM (active),6.62 µM (active),10.9 µM (active),6.62 µM (active),inactive,–,–
N#CC(c1ccc(Cl)cc1)c1c(Cl)cc(-n2ncc(=O)[nH]c2=O)cc1Cl (stereo unspecified),inactive,inactive,inactive,23.5 µM (active),11.8 µM (active),–,–,8.33 µM (active),–,9.35 µM (active),9.35 µM (active)
Cc1nc(C(=O)NCC(=O)O)c(O)c2ccc(Oc3ccccc3)cc12,inactive,inactive,inactive,inactive,inactive,–,inactive,–,inactive,–,inactive
O=C(O)c1nc(=O)[nH]c(=O)[nH]1,inactive,inactive,inactive,–,inactive,inactive,inactive,inactive,inactive,inactive,inactive
CCN(CC)CCCCNc1nc2cc(Cl)c(Cl)cc2nc1-c1ccc(-c2cccs2)s1,9.35 µM (active),inactive,inactive,10.5 µM (active),11.8 µM (active),13.2 µM (active),27.3 µM (active),20.9 µM (active),–,–,–
Cc1cc2nc3c(=O)[nH]c(=O)nc-3n(CC(O)C(O)C(O)CO)c2cc1C (stereo unspecified),inactive,inactive,inactive,inactive,–,29.6 µM (active),inactive,inactive,inactive,inactive,inactive
COc1ccc2c(c1)c(C1=C(c3c[nH]c4ccccc34)C(=O)NC1=O)cn2CCCN(C)C,inactive,inactive,inactive,–,23.5 µM (active),–,–,20.9 µM (active),inactive,–,inactive
CCOC(=O)[C@H](CCc1ccccc1)N[C@@H](C)C(=O)N1CCCC1C(=O)O (stereo partly specified),inactive,inactive,inactive,inactive,18.7 µM (active),8.33 µM (active),inactive,–,inactive,inactive,–
CC1=C(C(=O)Nc2cc3cn[nH]c3cc2F)C(c2ccc(C(F)(F)F)cc2)CC(=O)N1 (stereo unspecified),inactive,inactive,inactive,–,–,–,inactive,–,inactive,–,inactive
O=C(O)C1=NC(C(=O)O)CC(C=CN2c3cc(O)c(OC4OC(CO)C(O)C(O)C4O)cc3CC2C(=O)O)=C1 (stereo unspecified),inactive,inactive,inactive,inactive,inactive,–,inactive,inactive,inactive,inactive,inactive
CC(C)(OCc1nn(Cc2ccccc2)c2ccccc12)C(=O)O,inactive,inactive,inactive,inactive,–,26.4 µM (active),inactive,11.8 µM (active),inactive,inactive,–
CCCCOCCOc1nc(-c2ccc(C(=O)O)c(F)c2)sc1C,inactive,inactive,inactive,inactive,inactive,–,inactive,inactive,inactive,inactive,–
CCN(CCO)CCCOc1ccc2c(Nc3cc(CC(=O)Nc4cccc(F)c4)[nH]n3)ncnc2c1,inactive,inactive,0.33 µM (active),0.166 µM (active),–,0.209 µM (active),–,–,inactive,inactive,inactive
CCC(=O)NCC[C@@H]1CCc2ccc3c(c21)CCO3,inactive,inactive,inactive,inactive,–,inactive,inactive,inactive,inactive,–,inactive

Structure (SMILES),Potency [1],Potency [2],Potency [3],Potency [4],Potency [5],Potency [6],Potency [7],Potency [8],Potency [9],Potency [10],Potency [11]
CCOC(=O)N1c2ccc(C(F)(F)F)cc2[C@@H](N(Cc2cc(C(F)(F)F)cc(C(F)(F)F)c2)C(=O)OC)C[C@H]1CC,inactive,inactive,inactive,inactive,inactive,–,–,inactive,inactive,–,inactive
CC1(C)CC(=O)c2c(C(F)(F)F)nn(-c3ccc(C(N)=O)c(NC4CCC(O)CC4)c3)c2C1 (stereo unspecified),0.418 µM (active),23.5 µM (active),0.208 µM (active),0.264 µM (active),0.118 µM (active),0.0743 µM (active),–,0.148 µM (active),inactive,–,–
CCCCCOC(=O)Nc1nc(=O)n([C@@H]2O[C@H](C)[C@@H](O)C2O)cc1F (stereo partly specified),inactive,inactive,inactive,inactive,inactive,–,inactive,inactive,inactive,–,–
COc1ccc(-c2cc(=O)c3c(O)cc(O[C@@H]4O[C@H](CO[C@@H]5O[C@@H](C)[C@H](O)[C@@H](O)[C@@H]5O)[C@@H](O)[C@H](O)[C@@H]4O)cc3o2)cc1O,inactive,inactive,inactive,inactive,14.8 µM (active),7.43 µM (active),inactive,inactive,inactive,inactive,–
CCNC(=O)CCCC=CC[C@@H]1[C@H](C=CC(O)CCc2ccccc2)[C@@H](O)C[C@@H]1O (stereo partly specified),inactive,inactive,inactive,inactive,inactive,inactive,–,inactive,inactive,inactive,–
CN1[C@H]2CC[C@H]1CC(OC(=O)c1c[nH]c3ccccc13)C2 (stereo partly specified),inactive,inactive,inactive,inactive,inactive,–,inactive,inactive,inactive,–,–
C[C@@H](O)[C@H]1C(=O)N2C(C(=O)OCOC(=O)C(C)(C)C)=C(SC3CN(C4=NCCS4)C3)[C@H](C)[C@H]12,inactive,inactive,–,inactive,–,inactive,inactive,inactive,inactive,inactive,inactive
Cc1cc(CS(=O)(=O)c2ccccc2)cc(OCc2ccc(CN3CCC[C@H]3CO)cc2)c1,4.18 µM (active),inactive,–,–,5.9 µM (active),–,–,inactive,inactive,–,–
Cc1ccc(NC(=O)c2cccc(N(C)C)c2)cc1NC(=O)c1ccc(O)cc1,inactive,inactive,–,inactive,0.148 µM (active),–,3.85 µM (active),11.8 µM (active),–,–,–
COc1ccc(-c2oc3c(CC=C(C)C)c(O)cc(O)c3c(=O)c2O)cc1,inactive,inactive,–,18.7 µM (active),18.7 µM (active),9.35 µM (active),inactive,18.7 µM (active),inactive,–,23.5 µM (active)
Cc1ccc(C2=Nc3ccc(Cl)cc3OC2)cc1,inactive,inactive,–,23.5 µM (active),18.7 µM (active),–,–,–,inactive,–,–
C[C@H]1[C@H](O)O[C@@H]2O[C@@]3(C)CC[C@@H]4[C@H](C)CC[C@@H]1[C@@]24OO3,18.7 µM (active),26.4 µM (active),–,–,7.43 µM (active),1.05 µM (active),3.85 µM (active),3.72 µM (active),–,–,–
CCc1cccc(CC)c1NC(=O)N1Cc2[nH]nc(NC(=O)c3ccc(N4CCN(C)CC4)cc3)c2C1,inactive,inactive,–,–,14.8 µM (active),0.833 µM (active),inactive,inactive,–,–,–
C=CC[N+]1([C@H]2C[C@H]3[C@@H]4CC[C@H]5C[C@H](O)[C@@H](N6CCOCC6)C[C@]5(C)[C@@H]4CC[C@]3(C)[C@H]2OC(C)=O)CCCC1,inactive,inactive,–,inactive,–,inactive,inactive,inactive,inactive,inactive,–
COc1cc2c(cc1OC)[C@@H]1Cc3ccc(OC)c(OC)c3CN1CC2,inactive,inactive,inactive,inactive,–,inactive,–,–,inactive,inactive,–
CNC(=O)c1c(-c2ccc(F)cc2)oc2cc(N(CCO)S(C)(=O)=O)c(C3CC3)cc12,inactive,inactive,–,–,23.5 µM (active),–,–,–,–,16.6 µM (active),23.5 µM (active)
COc1cc(CNC(=O)CCCCC=CC(C)C)ccc1O,inactive,inactive,–,inactive,–,inactive,inactive,inactive,inactive,–,inactive
C[C@@H](N)c1ccc(C(=O)Nc2ccnc3[nH]ccc23)cc1,inactive,inactive,–,11.8 µM (active),9.35 µM (active),26.4 µM (active),–,–,–,–,–
COc1ccc(-c2nc3ccc(C4=NNC(=O)CC4C)cc3[nH]2)cc1 (stereo unspecified),inactive,inactive,–,–,–,–,–,11.9 µM (active),inactive,–,21.1 µM (active)
